Here are results for 12 molecules from PubChem BioAssay (NCATS).

Records with an inconclusive call do not appear. Activity calls are given as the source filed them. Calls follow the shape of the dose curve; as a rule, active = well fitted cell-killing curve with a large enough effect; inconclusive = small, poorly fitted or top-dose-only effect; inactive = no such curve, though single readings can be large or run the other way.
Potency is read from the fitted curve at half-maximal effect.

This experiment in a line: qHTS of pediatric cancer cell lines to identify multiple opportunities for drug repurposing: Confirmatory screen for Rh41 cells (AID 1347123).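 Also: 48 h compound exposure; nearly all actives have a fitted effect of over 60% in size.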 The settings on record: Rh41 rhabdomyosarcoma cells, viability/cytotoxicity qHTS; series mostly up to 45.9 µM; activity change, negative = cytotoxic: at the top concentration. The source says: Drug repurposing or repositioning has been offered as a strategy for drug development in oncology programs. This approach has special potential for childhood cancers and other rare or orphan diseases, where the expected return on new drug development has been a disincentive to pharmaceuticals.
In this project we exploit the poly-pharmacology of drugs to discover new indications via phenotypic screening of a panel of 19 well-characterized cell lines derived from solid tumors seen in children and adolescents. The goal is to identify approved drugs with previously unrecognized anticancer properties that has the potential to reveal new mechanisms and biological processes involved in carcinogenesis or drug resistance. We employed a titration-based paradigm (quantitative high-throughput screening or qHTS), where all compounds were tested at multiple concentrations for their effect on cell viability. Concentration-response curves (CRCs) were derived directly from the primary screen, and both potency and efficacy values were used to identify compounds with robust bioactivity profiles. We screened the NIH Chemical Genomics Center (NCGC) Pharmaceutical Collection (NPC) and Mechanism Interrogation Plate (MIPE) small molecule collections of approved and investigational compounds against these cell lines; and measured metabolically active cells after 48 hours of compound treatment as a proxy for cell viability.
Assay Submitter: Nathalia J. Martinez, National Center for Advancing Translational Sciences, National Institutes of Health, Rockville, MD, USA; email: natalia.martinez@nih.gov
[1] Shen, M et al. Quantitative high-throughput phenotypic screening of pediatric cancer cell lines identifies multiple opportunities for drug repurposing. Oncotarget 2017 Dec 19;9(4):4758-4772. PMID 29435139.
The cells were obtained from University of North Carolina (UNC), Pediatric Preclinical Testing Program (PPT), and Coriell Institute (CI).
qHTS cell viability assay:
Cells were assayed in growth media at a density of 500-1,000 cells/well. Five microliters of cells were dispensed into 1,536-well, white, solid-bottom, TC-treated plates (Greiner Bio One) using a multidrop dispenser and incubated at 37 degrees C, 5% CO2, under a humidified atmosphere for 5 hours. Twenty-three nanoliters of compounds and controls (neutral control DMSO or positive control bortezomib at final concentration of 2.3 µM) were subsequently transferred by Kalypsys pintool. For primary screens, the MIPE collection was tested at 11-point dilutions (final concentrations range from 0.78 nM to 46 µM) and the NPC collection at 8-point dilutions (final concentrations range from 0.59 nM to 46 µM). Compounds tested in follow-up screens were assayed at 11-point dilutions. Cells were incubated for 48 hours, followed by addition of 3 µL of CellTiter-Glo (Promega). After a 15 min incubation at room temperature, samples were analyzed for luminescence intensity using a ViewLux High-throughput CCD imager equipped with clear filters.
Consider `CCCCCCCCCCCC[N+](C)(C)CCOc1ccccc1`, for which the Potency is 7.37 µM (active). Still for that read-out and setting: then `CC[n+]1c(-c2ccccc2)c2cc(N)ccc2c2ccc(N)cc21`, with 1.65 µM (active).

On to `CC1Sc2c(C(=O)O)c(=O)c3cc(F)c(N4CCNCC4)cc3n21` (configuration not stated), for which the “activity change, negative = cytotoxic” value was -1.44% (inactive).

`CCCCCCCCC(=O)NCc1ccc(O)c(OC)c1`: the “activity change, negative = cytotoxic” value is -36.1% (inactive). In the case of `O=C(O)Cc1ccccc1`, the “activity change, negative = cytotoxic” value is 0.0464% (inactive). For the molecule `ClC1=C(Cl)C2(Cl)C(CBr)CC1(Cl)C2(Cl)Cl` (configuration not stated), the “activity change, negative = cytotoxic” value was -10.7% (inactive). Turning to `Cc1ccc([N+](=O)[O-])[c]2c1[O][Hg]2`, the Potency was 0.233 µM (active).

As to `COc1ccc2c(C(=O)c3ccc(Cl)cc3)c(C)n(CC(=O)O)c2c1`, the “activity change, negative = cytotoxic” value is -6.71% (inactive).

On to `COC(=O)C1=CCCN(C)C1`, for which the “activity change, negative = cytotoxic” value is 19.5% (inactive). Turning to `CN(C)C(=S)SSC(=S)N(C)C`, the Potency was 0.233 µM (active).

For `CCc1ccc(C2CCNCC2)cc1`, the “activity change, negative = cytotoxic” value is -7.3% (inactive). Still for that read-out and setting: to `COc1ccc(C(=O)N2CCCC2=O)cc1` belongs 2.01% (inactive).
